# Reference: PubChem BioAssay (NCATS)
# Results filed as inconclusive are left out. A number with no mark means an inactive call. Calls of active or inactive are those of the source. Calls follow the shape of the dose curve; as a rule, active = well fitted inhibition curve with a large enough effect; inconclusive = small, poorly fitted or top-dose-only effect; inactive = no such curve, though single readings can be large or run the other way. Non-standard residues stand in square brackets, D forms with d. Residues, ends and D or L forms follow the SMILES beside them. *: point of attachment. Sta = CC(C)C[C@H](N)[C@@H](O)CC(=O)O; Isovaleryl = CC(C)CC(=O)*
# Test: qHTS Screen of the MIPE 4.0 Collection Against Ewings Sarcoma (TC32) (AID 1259256); also: nearly all actives have a fitted effect of over 45% in size;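 as to viability (percent of control): 100% = DMSO-treated cells and 0% = medium-only wells without cells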
# Conditions: TC32 Ewing sarcoma viability, CellTiter-Glo, 48 h; series mostly up to 45.8 µM; viability (percent of control): at the top concentration
# Text: There is a large unmet medical need for treatments for Ewing sarcoma, a pediatric sarcoma. We sought to identify compounds that inhibited Ewing sarcoma cells in vitro with the goal to then test promising drugs in two drug combinations in vitro to look for synergistic drug combinations. Promising combinations would then proceed to additional validation, including in vivo testing.
# Using the NCATS developed oncology compound library called the Mechanism of Interrogation Plate (MIPE), four Ewing sarcoma cell lines were evaluated (TC32, TC71, RDES, EW8). Compounds, in a 12-point titration series, were incubated with cells for 48 hours and the read out was cell viability (CellTiter-Glo from Promega). These initial experiments were used to select appropriate concentrations of each single agent for subsequent two-drug matrix combinations such that the concentrations in the matrices would span both activity and non-activity.
# Cells, in the log phase of growth, were seeded in 5 uL of RPMI plus 5% FBS, […] L-glutamine, 100 U/ml penicillin and 100 ug/ml streptomycin into 1536-well solid-bottom white tissue culture treated Greiner Bio One Plates (789173-F) using a MultiDrop Combi (Thermofisher Scientific) dispenser and a small sterile cassette. One column was media alone to be used as a :"no cells" control. The plates were then covered with sterilized stainless steel gasketed lids from Kalypsys. After allowing cells to attach for 4 hours, 23 nL of test compound or control (negative control DMSO and positive control 9.2 uM Bortezomib-final) were added from a 1536-well polypropylene compound source plate to each well using a 1536 head pin tool from Kalypsys. Cells were then incubated for 48 hours at 37C, 95% relative humidity and 5% CO2. After 48 hours, plates were removed from the incubator and 3 uL of CellTiter-Glo (Promega) was added using an Aurora Flying Reagent Dispenser Bioraptor. Plates were incubated at room temperature for 10 minutes prior to reading the luminescence on the Viewlux (PerkinElmer). The relative luciferase units are used to calculate the percent activity using the activity of DMSO in the cells and no cells columns for normalization of no inhibition and full inhibition respectively.
# Potency is read from the fitted curve at half-maximal effect.
SMILES,Potency,viability (percent of control)
CN(C)CCCC1(c2ccc(F)cc2)OCc2cc(C#N)ccc21 (stereo not given),16.6 µM (active),
CCc1nc(N)nc(N)c1-c1ccc(Cl)cc1,2.64 µM (active),
CC1=C(C)C(=O)C(C(CCCCCC(=O)O)c2ccccc2)=C(C)C1=O (stereo not given),,138%
CC(S)C(=O)NCC(=O)O (stereo not given),,121%
CC(C)CC(=O)N[C@H](C(=O)N[C@H](C(=O)N[C@@H](CC(C)C)[C@@H](O)CC(=O)N[C@@H](C)C(=O)N[C@@H](CC(C)C)[C@@H](O)CC(=O)O)C(C)C)C(C)C (Isovaleryl-VV[Sta]A[Sta]-OH),,123%
Cc1nc2n(c(=O)c1CCN1CCC(c3noc4cc(F)ccc34)CC1)CCCC2,,102%
Cc1ccc(Nc2nccc(N(C)c3ccc4c(C)n(C)nc4c3)n2)cc1S(N)(=O)=O,,118%
Nc1ccc(S(N)(=O)=O)cc1,,89.8%
C=C(c1ccc(C(=O)O)cc1)c1cc2c(cc1C)C(C)(C)CCC2(C)C,,109%
O=Nc1c(-c2c(O)[nH]c3cc(Br)ccc23)[nH]c2ccccc12,4.18 µM (active),
Cc1cc(Cl)ccc1OCCCC(=O)NO,11.8 µM (active),
O=c1ccc2ccc(O)c(O)c2o1,13.2 µM (active),
COCCCOc1ccnc(CS(=O)c2nc3ccccc3[nH]2)c1C (stereo not given),8.33 µM (active),
O=C(O)c1cccnc1Nc1cccc(C(F)(F)F)c1,,129%
CCOC(=O)c1c(C)n(C)c2ccc(O)cc12,,110%
CCN(CC)CCOc1ccc(Nc2ncc3cc(-c4c(Cl)cccc4Cl)c(=O)n(C)c3n2)cc1,2.64 µM (active),
CCN(CCO)CCCC(C)Nc1ccnc2cc(Cl)ccc12 (stereo not given),23.5 µM (active),
Cc1cc(=O)oc2cc(O)ccc12,,124%
CN(C)C(=O)COC(=O)Cc1ccc(OC(=O)c2ccc(N=C(N)N)cc2)cc1,0.0469 µM (active),
C[C@]12CCC(=O)C=C1CC[C@@H]1[C@H]2[C@@H](O)C[C@@]2(C)[C@H]1CC[C@]2(O)C(=O)CO,,133%

SMILES,Potency,viability (percent of control)
CCN(CC)C(=S)SSC(=S)N(CC)CC,,109%
C[C@H](Cc1ccc(O)c(O)c1)[C@@H](C)Cc1ccc(O)c(O)c1,13.2 µM (active),
Cc1c(C(=O)NN2CCCCC2)nn(-c2ccc(Cl)cc2Cl)c1-c1ccc(Cl)cc1,26.4 µM (active),
COc1ccccc1N1CCN(CCN(C(=O)C2CCCCC2)c2ccccn2)CC1,,109%
CC[C@]1(O)C[C@H]2CN(CCc3c([nH]c4ccccc34)[C@@](C(=O)OC)(c3cc4c(cc3OC)N(C=O)[C@H]3[C@@](O)(C(=O)OC)[C@H](OC(C)=O)[C@]5(CC)C=CCN6CC[C@]43[C@@H]65)C2)C1,,107%
NNc1nncc2ccccc12,,126%
CC(C)C[C@H](NC(=O)[C@H](Cc1ccccc1)NC(=O)c1cnccn1)B(O)O,0.0372 µM (active),
c1ccc2[nH]c(-c3cscn3)nc2c1,,129%
CN(C)CCc1c[nH]c2ccc(Cn3cncn3)cc12,,116%
CCOc1cc(CC(=O)N[C@@H](CC(C)C)c2ccccc2N2CCCCC2)ccc1C(=O)O,,131%
N[C@@H](Cc1cc(I)c(Oc2cc(I)c(O)c(I)c2)c(I)c1)C(=O)O,3.72 µM (active),
Nc1cccc2c1CN(C1CCC(=O)NC1=O)C2=O (stereo not given),,106% [at 92.2 µM]
O=C(NOCC1CC1)c1ccc(F)c(F)c1Nc1ccc(I)cc1Cl,16.6 µM (active),
CC(C)(S)[C@@H](N)C(=O)O,,137%
CC(C)c1nc(CN(C)C(=O)N[C@H](C(=O)N[C@@H](Cc2ccccc2)C[C@H](O)[C@H](Cc2ccccc2)NC(=O)OCc2cncs2)C(C)C)cs1,14.8 µM (active),
CNC[C@H](O)c1ccc(O)c(O)c1,38.2 µM (active),
CN(C)[C@@H](CCOc1cccc2ccccc12)c1ccccc1,26.4 µM (active),
Cc1cc(C2CCCCC2)n(O)c(=O)c1,2.64 µM (active),
S=c1nc[nH]c2nc[nH]c12,3.32 µM (active),
O=C(O)c1cccc(-c2noc(-c3ccccc3F)n2)c1,,98.8%
